Experimental findings from PubChem BioAssay AID1508600 (Functional Genomics Laboratory (NCATS/FGL), 2020) are described below.

The whole screen tested about 53,000 sequences, of which about 3,700 (7%) were called active. Shown is part of a subset that was picked to be rich in actives. Values without a mark were called inactive.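 How the source made its calls: active means gene knockdowns whose robust z-score for IL-1 alpha signal is at least 2 or at most -2, so actives lie on both sides; inactive means the rest.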

The nature of this assay: Components of the Cytosolic LPS Sensing Pathway: Gene Identification via Genome-wide siRNA Screen.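 Further: robust z of the log signal after scaling to non-targeting control siRNA wells of the plate.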 To be noted: RAW264.7 macrophages, IL-1a HTRF, actives lie on both sides, screened at 100 nM (by protocol), cells primed 5 h with Pam3CSK4 first. The method, boiled down: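 RAW264.7 mouse macrophages reverse-transfected with single siRNAs (100 nM final) for 48h, primed with Pam3CSK4 for 5 hours, then transfected with LipidA for 24 hour. Supernatant IL-1a read by HTRF; values normalized to negative-control median, log-transformed robust z-scores.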
GGAGAAGAAGGGAAAGCAUTT against Tub: the z-score was -1.4. For GGCGUAUACCGGGAAUCCUTT against Ndrg1, the z-score is -0.505. Turning to GGUUAACGGAUCAACAUUUTT against Ube2d2a, the z-score was 1.71.

On to GCUGGCCAAACUUGACAGUTT against Wwc1, for which the z-score is 2.05 (active).

Take GGUAGCUAAGAAGUUUAUUTT against Dck: the z-score is 1.55. The value for GGAACACACAGAGGUUUAUTT against Hacd1 was 1.87. The value for CGUUUGACACUUUUGCCUUTT against Mid1 was 1.09; that for GGAUGACUCUAUCUUUCUATT against Igfbp4 was 0.892; that for GGACUUCUUCUUGUACAACTT against Capn3 was 1.03. GGAUUUAAAUCACCUGUAATT against Tdpoz1: the z-score is -0.864. The value for GGCCCUCAAUACCUGUGGUTT against Olfr690 was -3.13 (active); that for GGACAUUGUCUACAAGUUGTT against Pcgf2 was 1.12; that for GGGUUCUAGGUUGUUUAUGTT against C2cd4c was -1.74. The value for GGAAAGCAGGACAAAAGGCTT against Mettl18 was 0.346; that for GGGUAACAUGAAAGUGAUCTT against Mybbp1a was -0.972. As for GGAUGAAGAAACAAGAAAGTT against Tmc1, the z-score is -2.46 (active).

GGCCAUCAAGAGUUUCUUUTT against Nr0b1: the z-score was 0.876. As for GCUGUUACCUUGACGAAUATT against Tsc2, the figure is 1.32; as for GGCCUGGAUUCCUUAACAATT against Lgi1, -3.23 (active). Consider GGAUCUUGGAUAAAGUGUGTT against Gpr180, for which the z-score was 1.73. Regarding GGAAGACCUUCUUAAACACTT against Prokr2, the z-score was 1.26. In the case of CCAAAUGACUUUGGUCCUATT against Vax2, the z-score is 0.576. As to GGCUGAACUGAUCCUGUACTT against Kcnh3, the z-score is -2.22 (active).

For AGAACGGAACCAUAGGGAATT against Cmc2, the z-score was -0.897. For GCAGGGAUCUGCUAAGCUATT against Hey1, the z-score is -0.953. On to GGUUUGAAAGGAGAAAGAGTT against Col4a6, for which the z-score was 0.366.

On to GGCCUUUAUUCUAUGCAGUTT against Htr3a, for which the z-score was 1.59. As for GCAACUAUCCACUCUCUGCTT against Emg1, the figure is 0.977. As for GCUAGAGUAGCUUUGGGCATT against Glra3, the figure is 1.37; as for GGUGAUAUGUGUGGGCUUGTT against Fahd2a, -2.06 (active). The value for GGUCUGAUAACUCUGGAGGTT against Snf8 was -0.0859; that for CCAUGAGACAAGAUUUAGATT against Olfr818 was -0.751; that for GGGUAUCAACCACUUUUUUTT against Serping1 was 2.

For GGAGCUGUGAGCAUUACUGTT against Cenpm, the z-score was -1.89.

GGCAUGAGCUAUCAGGACUTT against Efcab6: the z-score is 1.37.

As for GGAGAUUUCAUGAACUCUGTT against Srrm3, the z-score is -0.141.

Take GCGCAAUGAACGGUUCUACTT against Prepl: the z-score was 3.96 (active). The value for GGAGACUGUCUAAUAAAAATT against Medag was 0.0572; that for GGAAUAUACCCUGAAACAUTT against Fam71d was 0.0244. On to GGGUUCACAUGGCAUAGUCTT against Zfp1, for which the z-score was -0.0137.

Consider GGAGAAAUAGAUUCAGUGATT against Cep170, for which the z-score is -0.839. With GGUGAUCCUUCUUUUUUACTT against Sgo1, the z-score is -2.01 (active).

GCUUCCAAGAUGGAACUACTT against Psmb10: the z-score is 0.657. The value for GGAGCACUUGUGGAUCAAUTT against Efhd1 was 1.03; that for GAACAACAACAGACAAGUGTT against Cxcl12 was -0.65; that for UCUCCUUCCUAACUUCAACTT against Tmem252 was 0.747. The value for GCUCUAGGGUCGUAAUGUUTT against Ralb was -2.33 (active); that for GGAUUCUUCAUUUCUAGUGTT against C1qtnf6 was 0.231; that for CCCUUGAUUAAGUGGAUUATT against Tgfa was 1.19. Turning to GCUCCUAAUGGAAAGAACGTT against Pla2g4d, the z-score is 0.0914. The value for GCACUUCAAUCCAGUGUCUTT against Pdgfd was -1.27; that for GGACACGUUUCUGUGUUGUTT against Tspan32 was 0.304. The value for GGCAAAUAAAUUCAGCAAGTT against Pum3 was -0.0642; that for UCACAGUCAUCAUUGUUUCTT against Olfr825 was -2.83 (active); that for CGAACAGAGUCUAAUCUCATT against Ptpn1 was 1.69.

Take GGAAACCUACUGUUGCACUTT against Wdr59: the z-score was -0.627.

For the sequence GCAGCUUAAGUUGCCCAAGTT against Aatk, the z-score was -0.27. Take GGAUAGCAGCUGAGUUUUATT against Asb5: the z-score is 2.57 (active). With GGAAGAGAGCGAUUAAAUUTT against Rsrc2, the z-score was 0.839. As for CGUGGAGCUACCAUAUAGGTT against Mob3b, the figure is 0.581; as for “GUUGGUUUGUUGACCUCUUTT against Arap2”, 0.1; as for GGGAGAUCAUGAUAGCAGCTT against Cox5b, -0.828.

Regarding CCAGGAUUGAUUUAGAAAATT against BC107364, the z-score is 1.29.

Regarding CGACAAAAGCCACCUUUCGTT against Tm4sf4, the z-score is -2.62 (active). The value for GGUAGCAUUAUUUGUCCUATT against Pcdh15 was 0.675; that for CGCUGAAAGUGAACGUAGGTT against Kcnv2 was -1.14; that for GGAAGUUGAAUACAUUGUCTT against Arntl was 0.127. As for GGAGACAUGCAAUGAACUUTT against Ica1l, the figure is 1.02. As for GGCAGUUUCUGUGCUAUACTT against Olfr984, the figure is -2.49 (active); as for GGUUCAACUUCACACUGAGTT against Mettl22, 1.08. GGCUUGCAUAUCUAUUGGATT against Map2k6: the z-score is 2.61 (active). Consider GGUCCUCCAGUUAAUGUCATT against Glra3, for which the z-score was -0.916. As for GGUUUCGUACCAUGAAACATT against Stx2, the figure is -0.147; as for GGUGAAAAGCAGCUAACAATT against Fam135a, -1.6. As for CGGACAGAUACAAUAGCUATT against Zc3h4, the figure is -1.53; as for GCGUGAACACCUGAGGAUUTT against Rchy1, -0.323; as for GGUGCUCUCAAGUGGGAUUTT against Gm5114, -2.15 (active).

Turning to GGUUGAAGAUGAAAGAAGATT against Sin3a, the z-score is 0.132.

On to GGAUGUGCUCUGUGAAUGCTT against Pgf, for which the z-score is 0.533. In the case of CCGAGUUUGGGAAUAACUUTT against Cacna1a, the z-score was 1.45.

For GGAUUAGCUCUACAGAAGGTT against Olfr1031, the z-score is 1.67. As for GGACCUUGGGCAGAUUCAATT against Atp10d, the figure is 0.54; as for GGAUACCCUGGAGUUUAUATT against Prss42, 0.941. The value for GUUCACACACGAAUUUGACTT against H2-Oa was -2.32 (active). GGUCUACUUUUACGUCUCCTT against Nfatc4: the z-score is -0.339.

As to GGUCUCAUUUCAAAUGGUUTT against Lonrf3, the z-score is 0.63.

Turning to GGGAGUAUUACCUCCUUCATT against Igbp1b, the z-score is 0.00303. As for GCGGCAAGUGGACUUUUCATT against Dlc1, the z-score was -1.09. As for GGAGCGAAGUGAUGAAUAATT against Prph2, the figure is 0.0677; as for GGAUCUUCCUGGAUGCCAATT against Hps1, -2.61 (active).

As to CCAUCCUUCCGAAAGACGATT against Lcn10, the z-score was 0.465. As for GGCCUUCAAAUCAUACGCUTT against Ms4a19, the z-score was 0.283. As for CCCAUGACUAUCCAAACAATT against Kcnmb2, the z-score was -1.52.

As for GGGCUUAUUCUCAGUUCUGTT against Slc17a1, the z-score was -0.395. As to GCUACAGACUGAACAAUGATT against Rbm17, the z-score is -2.08 (active).

As to GCAAUUAGUAUCUAUUACCTT against Txndc17, the z-score was -0.448. As for “GGCAUUCAAAAGGUAAAAUTT against Grid2”, the figure is -0.515; as for GGAAGCUAUAUAUCAAGAATT against Tcea1, 0.69; as for GCUGGAAGCAUUUGUUUUUTT against Uap1, 2.19 (active). The value for GGAAAAGUUGCAUUUGGUCTT against Wdr17 was -1.02. The value for CCGUUGACCUGAAAAGGAATT against Clic4 was -0.0288. Take GGUAUAGCCACAGGUACAUTT against Phxr5: the z-score is -0.368.

With GGACCAGUUACUUUAACAUTT against Pkdrej, the z-score was 0.555. As for GGGUGAAAAAGGAAUAAAGTT against Col7a1, the figure is 0.344; as for CGGCAAUGUGACUAACAUCTT against Nrros, 0.76; as for GGUGACUAGGAAGAACACGTT against Tmem9b, 1.99. The value for GGUCAUGGCUGGAUUUCUUTT against Olfr1462 was -2.42 (active); that for GCCUUUGGAAGUUCAGAACTT against Rnf216 was -1.07.
